Shown are actives, neighbours in structure and some others; about 21% of the full set was active somewhere.
SARS PLpro yeast – inhibitors of SARS-CoV papain-like protease in yeast. Potency, µM (top dose mostly 32.9 µM), without a hit: top-dose activity, positive = growth rescue, hits mostly activators. 0.19% of 330,000 active. S. cerevisiae expressing SARS-CoV PLpro, growth rescue. AID 485353; note: potency is the fitted concentration of half-maximal effect; 0% is about no effect; nearly all actives have a fitted effect of over 55% in size
Shiga toxin inh – inhibitors of Shiga toxin in Vero cells. 9.2% of 290,000 active. inhibition, % at 38.7 µM. Vero cells, Shiga toxin protein synthesis inhibition reporter. AID 2315; in the data active = inhibition mostly above about 28%, no sharp cut-off; inactive = mostly below about 43%; note: 0% is about no effect
Pf growth 48h – P. falciparum growth inhibition at 48 hours (one generation); P. falciparum luciferase growth in erythrocytes, 48 h; Potency, µM (highest dose often 28.7 µM), for inactives: at the highest dose activity change, negative = inhibition, usual class: inhibitors; 5.9% of 310,000 active; active = well fitted inhibition curve with a large enough effect; inconclusive = small, poorly fitted or top-dose-only effect, or another doubt; inactive = no such curve, though single readings can be large or run the other way; note: potency is the fitted concentration of half-maximal effect; % is set by controls: 0 for no effect and ±100 for the full control effect
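A one-generation exposure of luciferase-tagged malaria parasites in RPMI 1640/Albumax erythrocyte culture, 37 C and 5% CO2. Inhibition is inferred from decreased luminescence after adding detection reagent.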
Pf growth 96h – inhibits malaria parasite growth, 96 h; Potency, µM (doses to about 28.7 µM), inactives show top-dose activity change, negative = inhibition, most hits filed as inhibitors; 6.9% of 320,000 active; P. falciparum luciferase reporter growth, 96 h; AID 504834; active = well fitted inhibition curve with a large enough effect; inconclusive = small, poorly fitted or top-dose-only effect, or another doubt; inactive = no such curve, though single readings can be large or run the other way; note: potency is the fitted concentration of half-maximal effect; % is set by controls: 0 for no effect and ±100 for the full control effect
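Plates of compound plus infected erythrocytes (2% hematocrit, 0.05% parasitemia final) incubate 96 hours, 37 C, 5% CO2. Detection reagent added; reduced luminescence from the parasites' luciferase reporter flags inhibition.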
CHX counter – counter-screen for Shiga toxin inhibitors: cycloheximide protein synthesis inhibition. cell reporter, cycloheximide protein synthesis inhibition counterscreen. max response, %. 12% of 300,000 active. AID 2314; in the data active = max response mostly above about 13%, no sharp cut-off; inactive = mostly below about 14%; note: read at 38.3 µM for the half of the compounds with a filed dose; 0% is about no effect
NS1 inh – blocks influenza NS1 protein function | Potency, µM (highest dose often 46.1 µM), inactives show at the highest dose activity, positive = more growth | 0.4% of 270,000 active; note: potency is the fitted concentration of half-maximal effect; actives are rising curves; nearly all actives have a fitted effect of over 50% in size
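Growth recovery, yeast-based: influenza A NS1 expressed in S. cerevisiae causes slow growth, and suppressors are detected by OD600. The parent strain without NS1 is used as positive control.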
* marks the source's active call; other numbers are inactive results; i = inactive; ? = inconclusive; / = no result given; [ ] = another dose, or the depositor's remark. Unless noted, calls come from the whole dose curve.

SMILES	SARS PLpro yeast	Shiga toxin inh	Pf growth 48h	Pf growth 96h	CHX counter	NS1 inh
O=C(N/N=C/c1cccc([N+](=O)[O-])c1)C1COc2ccccc2O1 (stereo not given)	-6%	28	6%	34%	6	/
COc1ccc(/C=N\NC(=O)c2ccc(-c3ccccc3)cc2)cc1COC(C)=O	6%	-13	-16%	?	-2	21%
CN(C)c1cc[n+](CC(=O)c2ccc(-c3ccccc3)cc2)cc1	-9%	-3	4.7µM*	?	0	/
O=C(NC(=S)Nc1nc(-c2cccc3ccccc23)cs1)c1cc2ccccc2o1	-22%	-3	11%	-19%	-1	11%
O=S1(=O)CCOC[C@H](c2ccccc2)N1Cc1cccc(Cl)c1	-12%	-1	16%	38%	-2	-32%
Cc1ccc(C(=O)NCc2n[nH]c(=S)n2-c2ccccc2)cc1[N+](=O)[O-]	1%	-9	-19%	?	9	/
CN(/N=C/c1cc(Br)cc(Br)c1O)c1ccccc1	-1%	-9	30%	377%	6	-6%
O=c1[nH]cnc2onc(-c3ccc(F)cc3)c12	-2%	14	/	?	-7	-6%
COc1cccc(OC)c1C(=O)Nn1c(-c2cccc(C)c2)nc2ccccc2c1=O	0%	-5	-22%	?	-8	/
CCOC(=O)c1oc2ccccc2c1NC(=O)c1ccc2c(c1)OCO2	-7%	-6	12%	13µM*	-3	-4%
CSc1nsc(SCC(=O)N2CCN(c3ccccc3)CC2)n1	0%	23	11%	22%	5	-7%
Cc1cc2c(cc1C)CSC(c1ccc3ccccc3c1O)SC2	4%	-2	9.3µM*	?	11	10%
COc1ccc(-c2csc(NC(=O)CSc3n[nH]c(C)n3)n2)cc1	-3%	108*	20%	0%	31*	12%
O=C(c1ccco1)N1CCc2ccccc21	-2%	66*	180%	0%	35*	/
CC(C)(C)OC(=O)N/N=C/c1ccc(N2CCOCC2)s1	8%	89*	42%	?	55*	?
CCNc1sc(C(=O)OCC)c(N)c1C#N	-1%	-9	12%	18%	5	/
CCc1ccccc1N(CC(=O)N1CCCC1)S(C)(=O)=O	1%	-10	-2%	10µM*	1	-13%
O=C(Nc1ccc(F)cc1)N1CCc2ccccc2C1	-3%	91*	84%	32%	51*	-4%
CC(C)(CNC(=O)Cc1ccc(Br)cc1)N1CCOCC1	0%	6	31%	22%	-4	2%
CCn1c(=N)n(CC(=O)c2cccc([N+](=O)[O-])c2)c2ccccc21	-2%	81*	68%	-1%	38*	9%
COc1ccc(NC(=O)C(C)NS(=O)(=O)c2ccccc2)cc1Cl (stereo not given)	-3%	-5	-5%	/	1	-2%
COc1cc(OC)c(NC(=O)CC(=O)Nc2cc(Cl)c(OC)cc2OC)cc1Cl	5%	/	-23%	0%	5	24%
CCCC(=O)N(Cc1cc(=O)[nH]c2ccccc12)c1cccc(C)c1	2%	-2	12µM*	8.3µM*	-1	3%
O=C(Cn1c(-c2ccccc2)c[n+]2ccsc12)c1ccc([N+](=O)[O-])cc1	1%	71*	11%	?	21*	19%
CC1Cc2ccccc2N1C(=O)COC(=O)/C=C/c1ccc(F)cc1 (stereo not given)	14%	/	9%	38%	/	/
SMILES	SARS PLpro yeast	Shiga toxin inh	Pf growth 48h	Pf growth 96h	CHX counter	NS1 inh
CC(=O)NS(=O)(=O)c1ccc(N=NN2CCCCC2)cc1	?	-7	14%	?	-2	6%
CCN(CC(=O)Nc1ccc2c(c1)OCCO2)S(=O)(=O)c1cccs1	22%	52*	/	31%	28*	?
CCOc1ccc(C(=O)/C=C/c2cn(CN3CCN(C)CC3)c3ccccc23)cc1	-6%	61*	0%	?	31*	-30%
Cc1csc(=Nc2cccnc2)n1CC1CCCCC1	-12%	10	?	?	0	-21%
COc1ccc(NC(=O)c2[nH]c(C)c(C(C)=O)c2C)cc1Cl	-5%	56	?	-21%	60*	-20%
O=C(NC(=S)Nc1ccccc1Br)C1CCCC1	5%	143*	3%	12%	38*	5%
CCOc1ccccc1N1CCN(CC(=O)Nc2ccccc2C(=O)NC2CC2)CC1	-2%	/	9.3µM*	?	/	/
CSc1nc2ccc(NC(=O)c3ccc(=O)[nH]c3)cc2s1	3%	-6	?	?	9	0%
COc1ccc2c(c1)c(C(=O)N/N=C/c1cccc(Br)c1)c(C)n2C	-3%	10	?	?	2	-4%
O=C(COc1ccc(Br)cc1F)Nc1nnc(C2CC2)s1	0%	/	/	/	/	/
CCC(=O)Nc1ccc(N2CCC(C)CC2)cc1	-4%	15*	-17%	10µM*	33*	-1%
COc1ccccc1CN1CCN(Cc2nc(-c3ccccc3)no2)CC1	0%	99*	0%	-4%	35*	7%
Cc1ccc(SCCc2cc[n+](CC(=O)c3ccccc3)cc2)cc1	5%	125*	75%	?	51*	6%
Cc1nc2ccccc2n1/N=C/c1ccc([N+](=O)[O-])s1	-30%	12	4.1µM*	4.1µM*	2	-35%
Cc1ccc(C(=O)OCc2nnc(-c3ccccc3)o2)o1	-16%	34	10%	/	25*	-77%
CCC(=O)Nc1nc2ccc(NC(C)=O)cc2s1	-7%	47	129%	51%	33*	-1%
Cc1ccc(NC(=O)CS(=O)c2ccccc2N)c(C)c1 (stereo not given)	2%	35	111%	52%	38*	0%
CCC(=O)[C@@]1(C)[C@H](C)C[C@H]2[C@@H]3CCC4=CC(=O)C=C[C@]4(C)[C@H]3[C@@H](O)C[C@@]21C	/	/	2.3µM*	5%	/	/
O=C(NCCc1c[nH]c2ccccc12)C(=O)NCC1OCCCN1S(=O)(=O)c1ccccc1 (stereo not given)	-2%	4	9.3µM*	?	-1	-6%
CC1CC(C)CN(S(=O)(=O)c2ccc3c(c2)C(C)(C)C(=O)N3C)C1 (stereo not given)	22%	-12	?	4%	-5	1%
CCN(C(=O)CSc1nc2ccccc2c(=O)n1CCOC)C1CCS(=O)(=O)C1 (stereo not given)	0%	-14	-23%	3%[5.75 µM]	-3	/
